According to PubChem BioAssay AID493191 (Broad Institute, 2011):
The whole screen tested about 1,300 compounds, of which about 330 (25%) were called active. The rule behind the calls is not given here. Only a sample is shown. Entries with a potency or affinity are not part of this list.

assay: MALME3 melanoma cell viability loss, dose response, orthogonal assay for MITF inhibitor project, CellTiter-Glo, cherry-picked (AID 493191); conditions: CellTiter-Glo luminescence, 24 h; series mostly up to 35 µM

Row | Structure (SMILES) | outcome
1 | C=CCNC(=O)c1ccc2nc(Cc3ccc(OC)cc3)oc2c1 | inactive
2 | CN(C)CCNC(=O)/C(=C/c1ccc(-c2ccc(Cl)cc2)o1)NC(=O)c1ccccc1 | inactive
3 | Cc1ccc(C(=O)N/C(=C\c2ccc(-c3ccccc3[N+](=O)[O-])o2)C(=O)NCCN(C)C)cc1 | inactive
4 | Cc1ccc(C(=O)N/C(=C\c2ccc(-c3ccccc3[N+](=O)[O-])o2)C(=O)NCCCN(C)C)cc1 | inactive
5 | CCOc1ccc(-n2c(-c3ccc(OC)cc3)c[n+]3c2CCCCC3)cc1 | inactive
6 | CCN(CC)C(=O)CCCOc1ccc(Cl)cc1Cl | inactive
7 | Cc1nc2nc(C)c(NS(=O)(=O)c3ccc4c(c3)CCCC4)c(=O)n2[nH]1 | inactive
8 | Cc1cccnc1NC(=O)NC(=O)c1ccc(C(C)(C)C)s1 | inactive
9 | N#Cc1c(NC(=O)CSc2ncn[nH]2)sc2c1CCCC2 | inactive
10 | N#Cc1c(NC(=O)CSc2ncn[nH]2)sc2c1CCCCC2 | inactive
11 | Cn1nnnc1Sc1ncnc2scc(-c3cccs3)c12 | inactive
12 | Cc1ccc(-c2nc(-c3ccncc3)no2)cc1C | inactive
13 | O=C(Nc1cccnc1Cl)c1cc(-c2ccco2)on1 | inactive
14 | CCN(CC)S(=O)(=O)c1cccc(C(=O)N/N=C(\C)c2ccc(O)cc2O)c1 | inactive
15 | COc1cc(CN2CCC(C(=O)NCCC(C)C)CC2)ccc1OCc1ccccc1 | inactive
16 | O=C(Nc1ccc(Cl)cc1)N1CC=CCC1 | inactive
17 | O=C(Nc1ccc(Nc2ccncc2)cc1)c1ccc([N+](=O)[O-])cc1 | inactive
18 | COc1ccc2oc(=N)c(C(=O)Nc3ccccc3Cl)cc2c1 | inactive
19 | CCCCOc1ccc(-c2nnn(C(C)(C)C(=O)OC)n2)cc1 | inactive
20 | CC1=C/C(=N\NC(=S)Nc2cccnc2)CC(C)(C)C1 | inactive
21 | COc1cccc(/C=N/Nc2ncnc3c2ncn3Cc2ccccc2)c1O | inactive
22 | COc1ccc(/C=N/N=C2/SCC(=O)N2Cc2ccccc2)cc1 | inactive
23 | N#Cc1ccc(-c2cccnc2)nc1SCC(=O)c1ccccc1 | inactive

Row | Structure (SMILES) | outcome
24 | O=C(c1ccc([N+](=O)[O-])s1)N1CCCc2ccccc21 | inactive
25 | COc1ccccc1N1CCN(/N=C/c2ccc([N+](=O)[O-])cc2)CC1 | inactive
26 | O=Cc1ccc(N2Cc3ccccc3C2)cc1 | inactive
27 | COc1ccccc1N1CCN(/N=C\c2ccccc2)CC1 | inactive
28 | Cc1ccc(-c2cc3onc(-c4ccccc4)c3c(=O)n2C)cc1 | inactive
29 | CC(=O)CSc1ccc(-c2nc3cc(C)c(C)cc3[nH]2)cn1 | inactive
30 | O=C(O)c1ccc(Nc2nc3c(s2)CCCC3)cc1 | inactive
31 | CC(C)(C)c1ccc(-c2noc(CCC(=O)NCc3ccco3)n2)cc1 | inactive
32 | Cc1ccc(C(=O)Nc2ccccc2Cl)cc1 | inactive
33 | Cc1ccc(OCCCCN2CCCCC2)c(Br)c1 | inactive
34 | COc1ccc(Br)cc1C(C[N+](=O)[O-])c1c(N)n(C)c(=O)n(C)c1=O (stereo not given) | inactive
35 | CN(C)CCCN(C(=O)c1ccc(Cl)s1)c1nc2cc3c(cc2s1)OCO3 | inactive
36 | Cc1ccc2nc(NC(=O)CCCC(=O)O)sc2c1 | inactive
37 | CN(Cc1ccccc1)C1=CC(=[N+]2CCCC2)CC(C)(C)C1 | inactive
38 | CN(C)c1cc[n+](CC(=O)c2ccc(-c3ccccc3)cc2)cc1 | inactive
39 | CCN(CC)Cc1c(O)ccc2c1O/C(=C\C=C\c1ccccc1)C2=O | inactive
40 | CN(CC(=O)N1CCCCCC1)S(=O)(=O)c1ccccc1 | inactive
41 | Cc1cc(C)c2ccc(N)nc2c1O | inactive
42 | CN(C)c1ccc(/C=C/c2cccc[n+]2[O-])cc1 | inactive
43 | O=C(CCl)Nc1cn(-c2ccccc2)nc1-c1ccccc1 | inactive
44 | Cc1nn2c(N)c(-c3ccccc3)cnc2c1-c1ccccc1 | inactive
45 | Brc1ccc(-c2cn3cccnc3n2)cc1 | inactive
46 | CC1CCCC(C)N1CCCNC(=O)c1cc2c(s1)-c1ccccc1OC2 (stereo not given) | inactive

Row | Structure (SMILES) | outcome
47 | O=C(/C=C\Nc1ccc2c(c1)OCO2)c1ccccn1 | inactive
48 | CCN(CC)S(=O)(=O)c1cccc(C(=O)N/N=C/c2ccc([N+](=O)[O-])o2)c1 | inactive
49 | O=[N+]([O-])c1ccc(/C=N/Nc2ccnc3cc(Cl)ccc23)o1 | inactive
50 | CC1CN(N=Cc2ccc([N+](=O)[O-])o2)C(=N)O1 (stereo not given) | inactive
51 | CC(C)C(NC(=O)OCc1ccccc1)C(=O)OCC(=O)N1CCCCC1 (stereo not given) | inactive
52 | O=C(NC(=S)NCc1ccccc1)c1ccccc1 | inactive
53 | CCOc1ccc(-n2c(O)c(/C=N/Nc3nc(C)cc(C)n3)c3ccccc3c2=O)cc1 | inactive
54 | COc1ccc(Nc2oc(-c3ccc(OC)cc3)nc2C#N)cc1 | inactive
55 | Cc1cc(C(=O)N/N=C/c2ccc([N+](=O)[O-])o2)c(C)o1 | inactive
56 | O=C(N/N=C/c1ccccc1)c1ccco1 | inactive
57 | CC1CCN(C(=O)c2cc3ccccc3o2)CC1 | inactive
58 | O=C(Nc1nc2ccccc2s1)Nc1ccc(F)cc1F | inactive
59 | O=C(Nc1cnc2ccccn2c1=O)c1ccc(F)cc1 | inactive
60 | O=C(N/N=C/c1cccc(Oc2ccc([N+](=O)[O-])cc2[N+](=O)[O-])c1)c1cncc(Br)c1 | inactive
61 | COc1cccc(/C=N/Nc2nc3ccccc3[nH]2)c1OC | inactive
62 | C[C@H]1CCC[C@]2(C)C[C@H]3OC(=O)C(CN4CCCCCC4)[C@H]3C=C12 (stereo not given in full) | inactive
63 | O=C(COC(=O)C1=COCCO1)Nc1c(F)cccc1F | inactive
64 | COc1cc(NC(=O)COc2cc(O)c3c(c2)OC(C)(C)CC3=O)cc(OC)c1OC | inactive
65 | O=C(Nc1ccccc1Cl)Nc1cccc2cccnc12 | inactive
66 | Cn1cccc1-c1cc(C(=O)N/N=C/c2cc(Br)ccc2O)[nH]n1 | inactive
67 | Oc1ccccc1/C=N/Nc1cccc2cccnc12 | inactive
68 | O=C(CCCCC(=O)NN=Cc1ccccc1O)NN=Cc1ccccc1O | inactive
69 | O=C(N/N=C/c1cc(Br)ccc1O)c1ccncc1 | inactive

Row | Structure (SMILES) | outcome
70 | Cc1nc(NC(=O)C2CC2)sc1C(=O)Nc1ccccc1Cl | inactive
71 | COc1ccc(C(=O)/C=C(\C)Nc2ccc3c(c2)OCO3)cc1 | inactive
72 | COc1cc(C2C(C#N)=C(N)Oc3cc4c(cc32)OCO4)cc(OC)c1OC (stereo not given) | inactive
73 | O=C(Nc1nnc(Cc2ccccc2)s1)c1ccccc1 | inactive
74 | CCOc1ccc(NC(=O)Nc2cccc(C(=O)O)c2)cc1 | inactive
75 | CN(C)c1ccc(-n2cccc2/C=C/[N+](=O)[O-])cc1 | inactive
76 | Cc1cc(Cl)ccc1NC(=O)c1ccc2c(c1)OCO2 | inactive
77 | Cc1ccc(OCC(=O)Nc2cccc(C)n2)c(C)c1 | inactive
78 | COc1cccc(/C=C/C(=O)c2ccc3c(c2)OCCO3)c1OC | inactive
79 | COc1ccc(/C=C/C(=O)NC(=S)N2CCN(c3ccccc3OC)CC2)cc1 | inactive
80 | CCN1CCN(c2ccc(S(=O)(=O)N3CCOCC3)cc2NC(=O)/C=C/c2ccc([N+](=O)[O-])cc2)CC1 | inactive
81 | O=[N+]([O-])c1cc(S(=O)(=O)N2CCCCCC2)ccc1F | inactive
82 | CN(C)CCNc1ccc2nnn3c4ccc(O)cc4c(=O)c1c23 | inactive
83 | N=C1C(c2nc3ccccc3[nH]2)=C(O)CN1C1CCCCC1 | inactive
84 | COc1ccc(/C=C2\Sc3ccc(C(=O)NCCN4CCCCCC4)cc3N(C)C2=O)cc1 | inactive
85 | COc1ccc(C(=O)NCCSc2ccccc2C)cc1 | inactive
86 | O=C(NCCSc1ccccc1)c1ccccc1F | inactive
87 | CN(C)CCCNc1nc2sc3c(c2c(=O)n1CCc1ccccc1)CCCCC3 | inactive
88 | CC(C)(C)c1ccc(-c2cn(-c3ccc(Br)cc3)c3[n+]2CCCS3)cc1 | inactive
89 | OCc1ccc(N=Nc2ccccc2)cc1 | inactive
90 | CN(C)C1CCN(Cc2cc(COCc3ccccc3)c3cccnc3c2O)C1 (stereo not given) | inactive
91 | Oc1c(CN2CCCC2)cc(COCc2ccccc2)c2cccnc12 | inactive
92 | COc1cccc(CNc2nc3ccccc3n2C)c1O | inactive

Row | Structure (SMILES) | outcome
93 | COC(=O)c1c(NC(=O)c2nc3ccccc3s2)sc2c1CC(C)(C)NC2(C)C | inactive
94 | CC(=O)Nc1ccc2c(c1)ncn2-c1ccccc1 | inactive
95 | O=C1c2ccccc2CN1c1ccccc1 | inactive
96 | O=C(NCc1csc(-c2cccs2)n1)C1CCC1 | inactive
97 | C/C(=N\NC(=O)C(C)Oc1ccc([N+](=O)[O-])cc1)c1ccccn1 (stereo not given) | inactive
98 | CC(=O)N(C1CC(C)C(C#N)(C#N)C1(C#N)C#N)N(C)C (stereo not given) | inactive
99 | COc1ccccc1N1C(=O)N(C(C)=O)C2C1Nc1ccccc1N2C (stereo not given) | inactive
100 | N#Cc1cnc2sc3ccccc3n2c1=N | inactive
101 | Cc1c(/C=C/C(=O)c2ccc(Cl)s2)cnn1C | inactive
102 | Cc1c(C=O)c2cc(OCc3ccccc3)ccc2n1C | inactive
103 | N#C/C(=C\C=C\c1ccccc1[N+](=O)[O-])C(=O)NCc1ccccc1 | inactive
104 | N#C/C(=C\C=C\c1ccccc1[N+](=O)[O-])C(=O)NC1CCCCC1 | inactive
105 | Nc1ncnc(Sc2ncccn2)c1[N+](=O)[O-] | inactive
106 | CC(C)C(=O)Nc1ccc2nn(-c3ccc(F)cc3)nc2c1 | inactive
107 | CS(=O)(=O)N1CCN(c2nc3ccc(Cl)cc3s2)CC1 | inactive
108 | CCCN1CCC(NCc2cn(C)nc2-c2ccc(Oc3ccccc3)cc2)CC1 | inactive
109 | CC(O)CNC(=O)C1CCN(Cc2ccc(OCc3ccccc3)cc2)CC1 (stereo not given) | inactive
110 | COC(=O)c1ccc(COc2ccc(C)cc2[N+](=O)[O-])o1 | inactive
111 | Cc1ccccc1NC(=O)Cc1nc(COC(=O)c2ccc(S(C)(=O)=O)c([N+](=O)[O-])c2)cs1 | inactive
112 | Cc1ccc(-c2n[nH]c(=O)c3ccccc23)cc1S(=O)(=O)NCC1CCCO1 (stereo not given) | inactive
113 | C=CCNC(=O)Cn1nnc(-c2ccc(-c3ccc(OC)cc3)cc2)n1 | inactive
114 | O=C(N/N=C/C=C/c1ccccc1)c1ccccn1 | inactive
115 | Cc1ccc(-c2cn3nc(C)c(C)nc3n2)cc1 | inactive
